Experimental data reported in PubChem BioAssay.
Several values for one entry are separate records, joined by “and”; a condition that tells them apart may be missing. Equal entries are not always repeated. For part of these data: Results with a measured potency or affinity are listed apart. Activity calls are given as the source filed them. Rule as the data show it, unless noted: active = parasite load remaining mostly below about 12% (no sharp cut-off); inactive = mostly above about 10%.

Tests used:
[1] = liver-stage malaria parasite growth inhibition, primary screen, cell-based, HepG2, luciferase luminescence, HepG2 viability (AID 624349);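 also: 100% = mean of DMSO negative control wells on the same plate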; conditions: P. berghei liver stage in HepG2, luciferase luminescence, concentration not given here; parasite load remaining: stronger effect = lower value; viability: measured here: HepG2 viability without parasites
[2] = differential killing of epithelial or mesenchymal cells, primary screen, imaging, PC-3E GFP, TEM4-18 mCherry, co-culture (AID 1345086;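 active = compounds killing one labelled cell type while sparing the other, by normalised counts and ratio limits, not self-fluorescent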;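 as to all read-outs here: cells exposed to compound for 72 h before imaging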;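 as to red/green cell ratio (normalised): normalised mesenchymal count divided by normalised epithelial count so high means epithelial killing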); conditions: imaging cell counts, at 1 µM; for red/green cell ratio (normalised): actives lie on both sides, counts scaled to control wells, 1 = unselective
[3] = sensitizers of A549 cells to miR-34 induction, primary screen, imaging, A549 dox-inducible miR-34, nuclei and caspase counts (AID 1347080;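 active = compounds whose cell count with miR-34 switched on is under 0.7 times the count with it off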); conditions: A549 miR-34 inducible, Hoechst nuclei count, 48 h
[4] = viability rescue of complex I mutant cybrids, primary screen, cell-based, galactose medium, ATP luminescence (AID 1645843;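 active = z-score of at least 1.8 in each of two replicates, scored against plate mean and spread of sample wells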;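 also: positive z means more ATP and so rescue of galactose-driven cybrid death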); conditions: complex I mutant cybrid cells, 72 h, stronger effect = higher value
[5] = polyglutamine-triggered caspase-3 activation inhibitors, cell-based (AID 1583); conditions: polyglutamine-induced caspase-3 activation, cell assay; stronger effect = higher value;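 tested at 10 µM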
[6] = suppressors of polyQ aggregation in yeast, 75Q-TubU reporter (AID 1593); conditions: Yeast 75Q polyglutamine aggregation reporter
[7] = rescue of polyQ-huntingtin neuronal dysfunction in worms, whole organism, C. elegans mechanosensory neurons, N-terminal huntingtin (AID 1599); conditions: touch response, stronger effect = higher value
[8] = inhibitors of mitochondrial cytochrome c release, biochemical, purified mitochondria (AID 1603); conditions: stronger effect = lower value;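 also: mouse liver mitochondria challenged with calcium chloride; signal normalized to the plate average as 100%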
[9] = inhibitors of polyQ protein aggregation (AID 1604); conditions: polyglutamine-induced protein aggregation inhibition assay; stronger effect = higher value; tested at 2.5 µM
[10] = enhancers of glutamate uptake in motor neurons, MN-1 cell line (AID 1612); conditions: MN-1 motor neuron cells, stronger effect = higher value;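 also: tested at 1 µM final; 0% = mean of DMSO vehicle wells on each plate; positive means more glutamate uptake than control and negative means less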
[11] = reducers of polyQ inclusions in PC12 cells, cell-based, NGF-treated PC12, GFPQ80 (AID 1614); conditions: PC12 NGF-treated GFP-polyQ80 inclusion reduction;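 also: lower means fewer inclusions and 0 means no inclusions at all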
[12] = suppressors of polyglutamine aggregation in yeast, 75Q-TubH (AID 1616); conditions: S. cerevisiae 75Q-TubH polyglutamine aggregation suppression; stronger effect = higher value
[13] = measured here: epithelial PC-3E GFP cell survival
[14] = measured here: mesenchymal TEM4-18 mCherry cell survival
[15] = stronger effect = lower value, cell number ratio, induced over uninduced
[16] = measured here: relative caspase fold change +Dox/-Dox
[17] = measured here: total cells with miR-34 induction, stronger effect = lower value
[18] = measured here: total cells without miR-34 induction

| Compound | parasite load remaining [1] | viability [1] | red/green cell ratio (normalised) [2] | normalised cell number [2, 13] | normalised cell number [2, 14] | fold change [3, 15] | fold change [3, 16] | cell count [3, 17] | cell count [3, 18] | z-score [4] | inhibition [5] | score [6] | rescue above control [7] | cytochrome c release ratio [8] | inhibition of aggregation [9] | glutamate uptake change [10] | inclusion score [11] | aggregation suppression score [12] |
| --- | --- | --- | --- | --- | --- | --- | --- | --- | --- | --- | --- | --- | --- | --- | --- | --- | --- | --- |
| C#C[C@]1(O)CCC2C3CCc4cc(OC)ccc4C3CC[C@@]21C (stereo not given in full) | 13.7% (inactive) | 131% | 1.01 (inactive) | 1.1 | 1.11 | 0.913 (inactive) and 0.85 (inactive) | 1.29 and 1.24 | 8740 and 9660 | 9570 and 11400 | -1.44 (inactive) |  |  |  |  |  |  |  |  |
| CC1(C)O[C@@H]2CC3C4C[C@H](F)C5=CC(=O)CC[C@]5(C)C4[C@@H](O)C[C@]3(C)[C@]2(C(=O)CO)O1 (stereo not given in full) | 151% (inactive) and 47.9% (inactive) | 68.8% and 102% | 1.21 (inactive) | 1.17 | 1.42 | 0.854 (inactive) | 2.6 | 7720 | 9050 |  | 6.64% | 1.49 | 7.14 | 1.08 | 66.7% | 17% | 2.5 | 0.898 |
| CN(C)CCCO[C@H]1[C@@H](C(O)CO)OC2OC(C)(C)O[C@@H]21 (stereo not given in full) | 121% (inactive) and 48% (inactive) | 87.2% and 101% | 0.97 (inactive) | 0.98 | 0.95 | 0.948 (inactive) | 2.91 | 12000 | 12700 |  | 13.5% | 1.28 | -9.95 | 1.02 | 85.9% | -4% | 2 | 1.2 |
| C#C[C@]1(O)CCC2C3CCC4=C(CCC(=O)C4)C3CC[C@@]21C (stereo not given in full) | 73.4% (inactive) and 48.3% (inactive) | 71.3% and 92% | 1.12 (inactive) | 1.18 | 1.32 | 0.929 (inactive) | 1.51 | 11200 | 12100 |  | -10.6% | 0.8 | -0.46 | 1.11 | 55.6% | -10.2% |  | 0.537 |
| CC(=O)OCC(=O)[C@@]1(O)CCC2C3CCC4=CC(=O)C=CC4(C)C3[C@@H](O)C[C@@]21C (stereo not given in full) | 118% (inactive) and 56% (inactive) | 73.8% and 82.3% | 1.41 (inactive) | 1 | 1.41 | 0.859 (inactive) | 2.47 | 6780 | 7890 |  | 26% | 0.73 | -9.27 | 0.8 | 51% | 16.1% | 2 | 0.991 |
| C[C@H](CCC(=O)O)[C@H]1CCC2C3C(CC[C@@]21C)[C@@]1(C)CC[C@@H](O)C[C@H]1C[C@H]3O (stereo not given in full) | 96.5% (inactive) and 33.9% (inactive) | 70.7% and 87% | 1.27 (inactive) | 0.99 | 1.25 | 0.893 (inactive) | 3.03 | 10800 | 12100 |  | 13.5% | -0.55 | -0.69 | 0.92 | 21.1% | -19.3% |  | 0.165 |
| CC(=O)S[C@@H]1CC2=CC(=O)CC[C@]2(C)[C@H]2CC[C@@]3(C)[C@@H](CC[C@@]34CCC(=O)O4)C12 (stereo not given in full) | 56.6% (inactive) and 46.1% (inactive) | 72.6% and 88.2% | 1.24 (inactive) | 1 | 1.25 | 0.863 (inactive) | 2.19 | 10200 | 11900 |  |  |  |  |  |  |  |  |  |
| C[C@]12CCC(=O)C=C1C=CC1C2CC[C@@]2(C)C1CC[C@@]21CCC(=O)O1 (stereo not given in full) | 99.9% (inactive) and 38.4% (inactive) | 91.3% and 97% | 0.76 (inactive) | 1.2 | 0.92 | 0.895 (inactive) | 1.44 | 11200 | 12500 |  |  |  |  |  |  |  |  |  |
| CC(C)(C)NCC(O)COc1cccc2c1CCCC2=O (stereo not given) | 76.4% (inactive) | 103% | 1.02 (inactive) | 1.01 | 1.03 | 0.83 (inactive) | 2.71 | 11300 | 13600 |  |  |  |  |  |  |  |  |  |
| CCCCCC(O)C1C(=O)OC(C)C(O)/C=C/C=C/C=C/C=C/C=C(\C)C(O)CC(O)CC(O)CC(O)CC(O)CC(O)CC1O (stereo not given) | 18% (inactive) | 94.9% | 1.13 (inactive) | 0.84 | 0.95 | 0.935 (inactive) | 2.39 | 11500 | 12300 |  |  |  |  |  |  |  |  |  |
| CCCCC/C=C/CCC(=O)N[C@H]1[C@H](Oc2c3cc4cc2Oc2ccc(cc2Cl)[C@@H](O[C@@H]2O[C@H](CO)[C@@H](O)[C@H](O)[C@H]2NC(C)=O)[C@@H]2NC(=O)[C@H](NC(=O)[C@@H]4NC(=O)[C@H]4NC(=O)C(Cc5ccc(c(Cl)c5)O3)NC(=O)[C@H](N)c3ccc(O)c(c3)Oc3cc(O)cc4c3)c3ccc(O)c(c3)-c3c(OC4O[C@H](CO)[C@@H](O)[C@H](O)[C@@H]4O)cc(O)cc3[C@@H](C(=O)O)NC2=O)O[C@H](CO)[C@@H](O)[C@@H]1O (stereo not given in full) | 146% (inactive) | 99.2% | 1.02 (inactive) | 0.94 | 0.96 | 0.918 (inactive) | 5.67 | 12100 | 13200 |  |  |  |  |  |  |  |  |  |
| CC(C)C1CCC(C(=O)N[C@@H](Cc2ccccc2)C(=O)O)CC1 (stereo not given in full) | 74.2% (inactive) and 53.3% (inactive) | 105% and 113% | 0.92 (inactive) | 1.14 | 1.05 | 0.867 (inactive) | 4.55 | 11100 | 12800 |  |  |  |  |  |  |  |  |  |
| CC1C/C=C/C=C/C=C/C=C/C(O[C@@H]2O[C@H](C)[C@@H](O)[C@H](N)[C@@H]2O)CC2OC(O)(CC(O)CC3OC3/C=C/C(=O)O1)CC(O)C2C(=O)O (stereo not given in full) | 78.2% (inactive) | 102% | 1.02 (inactive) | 1.04 | 1.06 | 0.858 (inactive) | 2.95 | 11800 | 13800 |  |  |  |  |  |  |  |  |  |
| CCCCC(=O)O[C@]1(C(=O)CO)CCC2C3CCC4=CC(=O)CC[C@]4(C)C3[C@@H](O)C[C@@]21C (stereo not given in full) | 79% (inactive) | 98.3% | 1.41 (inactive) | 0.69 | 0.97 | 0.833 (inactive) | 3.05 | 7620 | 9140 |  |  |  |  |  |  |  |  |  |
